Test results published in ChEMBL document CHEMBL1857833, “Screening and optimization of specific chemical series against human African Trypanosomiasis (HAT)”.
Screen size: about 4,400 compounds; about 390 (8.9%) showed an effect of 50% or more. This is one part of a sample in which strong results are shown more often than they occur.

The molecules below were run on Trypanosoma brucei (assay: DNDI: Inhibition of Human African Trypanosomiasis, SBRI 427, in vitro at 2 ug.mL-1).
Format: functional
In the case of `CCC(C)(C)N/C(=N\O)c1ccnc(Oc2cccc(F)c2)c1`, the “% inhibition” value is reported as 1%.
With `O/N=C(\NCc1ccco1)c1cccnc1OCc1ccccc1` the “% inhibition” value was 17%.
`CCCCN(C)Cc1coc(-c2cccc3ccccc23)n1` was tested, and the “% inhibition” value was 16%.
In the case of `Cc1ccc(/C(=N/O)N(C)Cc2ccco2)c(Oc2cc(Cl)ccc2Cl)n1`, the “% inhibition” value is reported as 13%.
In the case of `CC1CCCC(C)N1/C(=N\O)c1ccnc(Oc2ccc(F)c(Cl)c2)c1` (stereo not given), the “% inhibition” value is reported as 9%.
`Cc1ccc(/C(=N/O)N2CCCc3ccccc32)c(Oc2cccc(F)c2)n1` was tested, and the “% inhibition” value was 93%.
With `CC(C)c1cccc(Oc2cc(/C(=N/O)N3CCN(c4ccccc4)CC3)ccn2)c1` the “% inhibition” value was 86%.
`COc1cc(-c2nc(CN(C)CCc3ccccn3)co2)cc(OC)c1OC` was tested, and the “% inhibition” value was -7%.
For `CCC(CC)N/C(=N\O)c1cccnc1Oc1ccccc1F`, the “% inhibition” value was 96%.
With `Brc1ccccc1-c1nc(CNCCC2=CCCCC2)co1` the “% inhibition” value was -2%.
In the case of `CSc1ccc(Oc2ccc(/C(=N/O)NC3CC(C)CC(C)(C)C3)cn2)cc1` (stereo not given), the “% inhibition” value is reported as -8%.
For `C=CCN(C)Cc1coc(-c2ccc(OC)cc2)n1`, the “% inhibition” value was 18%.
In the case of `CC(NCc1coc(-c2ccccc2Cl)n1)c1ccccc1` (stereo not given), the “% inhibition” value is reported as 9%.
For `COc1ccc(-c2nc(CNC(C)CCCC(C)C)co2)cc1` (stereo not given), the “% inhibition” value was -10%.
`Fc1ccc(N2CCN(Cc3coc(-c4ccco4)n3)CC2)cc1` was tested, and the “% inhibition” value was 13%.
In the case of `Cc1ccc(/C(=N/O)NC2CCc3ccccc32)c(Oc2cccc(F)c2)n1` (stereo not given), the “% inhibition” value is reported as 23%.
For `COc1ccc(CN/C(=N\O)c2cccnc2OCc2ccccc2)cc1`, the “% inhibition” value was 10%.
In the case of `Cc1ccc2cccc(Oc3cc(/C(N)=N/O)ccn3)c2n1`, the “% inhibition” value is reported as 7%.
`CCOc1ccccc1-c1nc(CN2CCN(c3ccc(C)cc3C)CC2)co1` was tested, and the “% inhibition” value was 7%.
`Cc1ccc(/C(=N/O)N2CCSCC2)c(Oc2ccc3ccccc3c2)n1` was tested, and the “% inhibition” value was 12%.
For `N#CCCN(Cc1coc(-c2ccc(F)cc2)n1)c1ccccc1`, the “% inhibition” value was -10%.
`COc1cc(C)ccc1Oc1nc(C)ccc1/C(=N/O)NCc1cc(F)cc(F)c1` was tested, and the “% inhibition” value was 98%.
In the case of `Cc1ccc2cccc(Oc3cc(/C(=N/O)N4C(C)CCCC4C)ccn3)c2n1` (stereo not given), the “% inhibition” value is reported as 19%.
For `O/N=C(\NCc1c(F)cccc1F)c1ccnc(Oc2ccc(Cl)cc2)c1`, the “% inhibition” value was 12%.
`O/N=C(\NC1CCCCC1)c1ccc(Oc2c(F)c(F)cc(F)c2F)nc1` was tested, and the “% inhibition” value was 100%.
With `COCCN/C(=N\O)c1ccnc(Oc2cc(Cl)ccc2Cl)c1` the “% inhibition” value was 27%.
For `Cc1ccc(/C(=N/O)NC2CCCC2)c(Oc2ccc(F)cc2)n1`, the “% inhibition” value was 23%.
For `CCOc1ccccc1CN/C(=N\O)c1cccnc1Oc1ccc(CC)cc1`, the “% inhibition” value was 99%.
`CSc1ccc(Oc2ncccc2/C(=N/O)NCc2cccnc2)cc1` was tested, and the “% inhibition” value was 2%.
With `COc1cc(C)ccc1Oc1nc(C)ccc1/C(=N/O)Nc1ccc(C(C)C)cc1` the “% inhibition” value was 8%.
